In the library only some 11% were active in any assay of this set; here they are far more common.
HP1b binding inh = HP1-beta chromodomain-methylated histone interaction inhibition. P83916. AID 540317. actives 0.56% (n = 390,000). Potency, µM (top dose mostly 114 µM), usual class: inhibitors. AlphaScreen HP1-beta / biotin-H3K9me3 peptide binding; also: nearly all actives have a fitted effect of over 70% in size
Target sequence (P83916 whole entry, looked up): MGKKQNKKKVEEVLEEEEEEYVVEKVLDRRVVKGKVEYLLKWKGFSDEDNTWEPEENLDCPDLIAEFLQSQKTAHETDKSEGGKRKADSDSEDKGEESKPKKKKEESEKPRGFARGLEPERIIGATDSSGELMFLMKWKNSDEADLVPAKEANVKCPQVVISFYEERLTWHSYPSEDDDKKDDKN
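AlphaScreen: HP1-beta (50 nM) preformed 30 min with biotin-H3(1-18)K9me3 peptide (50 nM) in PBS pH 7.4, 0.01% Tween-20. Compound added for 30 min at RT, then streptavidin donor/nickel chelate acceptor beads (10 ug/mL) for 30 min.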
G9a block = blocks human histone lysine methyltransferase G9a | Q96KQ7 | Potency, µM (titrated, usually from 102 µM), actives largely listed as inhibitors | G9a H3K9 monomethylation, AlphaScreen, 2 h | actives 8.8% (n = 350,000) | AID 504332; also: nearly all actives have a fitted effect of over 75% in size
Target sequence (Q96KQ7 913-1193 limits assumed): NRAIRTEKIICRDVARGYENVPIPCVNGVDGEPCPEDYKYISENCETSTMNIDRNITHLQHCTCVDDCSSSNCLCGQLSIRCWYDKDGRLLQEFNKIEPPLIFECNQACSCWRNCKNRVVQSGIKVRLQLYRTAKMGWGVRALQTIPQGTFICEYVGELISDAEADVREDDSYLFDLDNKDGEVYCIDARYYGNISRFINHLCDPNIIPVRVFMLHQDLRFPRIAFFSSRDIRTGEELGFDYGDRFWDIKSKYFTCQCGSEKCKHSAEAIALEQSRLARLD
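G9a (20 nM) was preincubated 15 min with compound, then reacted 2 h at room temperature with 500 nM biotin-H3K9 peptide and 20 µM SAM. Monomethyl-H3K9 detected by AlphaScreen using anti-H3K9me1 antibody.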
L3MBTL1 block = blocks human L3MBTL1 | Potency, µM (titrated, usually from 57.1 µM), most hits filed as inhibitors | AID 485360 | actives 0.66% (n = 230,000) | Q9Y468 | AlphaScreen L3MBTL1–H3K9me1 peptide binding; also: nearly all actives have a fitted effect of over 60% in size
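Read-out is AlphaScreen signal from streptavidin donor and nickel chelate acceptor beads (10 ug/mL final each) bridging L3MBTL1 (50 nM) and biotinylated K9-monomethylated H3(1-15) peptide (75 nM), after 30 min compound exposure at room temperature.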
BAZ2B inh = inhibitors of human BAZ2B bromodomain. Q9UIF8. AlphaScreen BAZ2B-H3K14Ac peptide displacement. Potency, µM (titrated, usually from 114 µM), actives largely listed as inhibitors. actives 4.4% (n = 360,000). AID 504333; also: nearly all actives have a fitted effect of over 60% in size
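AlphaScreen luminescence quantifies BAZ2B engagement of H3K14Ac peptide; the protein and biotinylated peptide are both at 50 nM final, buffer PBS pH 7.4 with 0.01% Tween-20, all steps at room temperature.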
JMJD2A Tudor = inhibitors of human JMJD2A Tudor domain; Potency, µM (series often up to 114 µM), hits mostly inhibitors; AlphaScreen JMJD2A-Tudor / H3K4me3 peptide binding; actives 4.4% (n = 390,000); O75164; also: nearly all actives have a fitted effect of over 50% in size
Numbers stand for hits; n = inactive; u = inconclusive; x = no result given; [ ] = another dose, or the depositor's remark. Calls follow the shape of the dose curve; as a rule, active = well fitted inhibition curve with a large enough effect; inconclusive = small, poorly fitted or top-dose-only effect; inactive = no such curve, though single readings can be large or run the other way.

SMILES	HP1b binding inh	G9a block	L3MBTL1 block	BAZ2B inh	JMJD2A Tudor
Cc1cc(C(=O)COC(=O)c2ccc(Br)o2)c(C)n1Cc1ccco1	x	u	n	u	x
O=C(c1n[nH]c2ccccc12)N1CCN(S(=O)(=O)c2ccc(Cl)cc2)CC1	n	n[12.7 µM]	n	n	n
CCOc1ccc(S(=O)(=O)NCC(c2ccco2)S(=O)(=O)c2ccc(C)cc2)cc1 (centres undefined)	n	n	x	n	n
CCc1cccc(C)c1NC(=O)c1cnn(-c2ccc(OC)cc2)c1C1CCN(C(=O)OC(C)(C)C)CC1	n	n	x	n	n
CCc1ccccc1NC(=O)Cn1c(=O)nc(-c2ccccc2)c2ccccc21	n	n	x	n	n
CC(C)(C)CC(C)(C)N1CNC(=S)NC1	n	45µM	n	n	n
Cc1cc(C)n2nc(SCCCC(=O)c3ccc(F)cc3)nc2n1	n	50µM	n	n	n
O=C1OC(c2ccc(F)cc2)=C/C1=C\c1ccc([N+](=O)[O-])o1	x	10µM	x	45µM	x
COc1cc(C2C(C#N)=C(N)Oc3c2oc(CO)cc3=O)cc(OC)c1OC (centres undefined)	n	u	n	n	7.1µM
COc1ccc(Nc2nc3ccccc3nc2NS(=O)(=O)c2ccc(NC(C)=O)cc2)cc1	n	n	n	n	n
CN1CCN(C(=S)NC(=O)c2ccc(Br)cc2)CC1	n	40µM	n	n	n
COc1cc(C(=S)N(C)C)ccc1O	u	6.3µM	n	n	n[11.4 µM]
CCCCC12CN3CC(C)(CN(C1)C3c1c(C)[nH]c(=O)[nH]c1=O)C2=O (centres undefined)	n	u	x	n	n
Cc1ccc(C)n1Cc1ccc(C(=O)O)cc1	u	8.91µM	u	15.8µM	0.794µM
C/C(=N\Nc1ccccc1)c1c(O)cc(C)oc1=O	n	2.5µM	n	n	n
Cc1cc(NC(=O)c2cc(-c3ccccn3)nc3ccc(Br)cc23)no1	n	x	x	71µM	n
Cc1c(Cl)cccc1NC(=O)C1CC2CCC1C2 (centres undefined)	n	x	x	x	n
Cc1ccc(/C=C/C(=O)N2CCN(S(=O)(=O)c3c(C)c(C)cc(C)c3C)CC2)o1	u	7.94µM	n	u	79.4µM
O=[N+]([O-])c1ccccc1S(=O)(=O)N1CCN(Cc2ccc3c(c2)OCO3)CC1	15.8µM	10µM	n	50.1µM	n[11.4 µM]
COCCn1c(-c2ccccc2)csc1=Nc1cccnc1	u	40µM	u	40µM	u
COc1ccc(S(=O)(=O)N(CCc2ccccc2)CC(=O)NCc2ccc(C)cc2)cc1	n	n	x	n	n
COc1ccc(C)c2sc(N(Cc3cccnc3)C(=O)C3CCCCC3)nc12	n	n	x	n	n
COc1ccc(NC(=O)c2ccc(-c3ccc(-c4noc(C)n4)cc3C)cc2)cc1N1CCN(C)CC1	u	25.1µM	n	35.5µM	44.7µM
CCC(C(=O)N1CCN(c2ccccc2F)CC1)n1nc(C)c2sc3ccccc3c2c1=O (centres undefined)	n	n	x	n	n
CCOC(=O)C1=C(N)OC2=C(C(=O)CC(C)(C)C2)C1c1ccccc1OC (centres undefined)	n	x	n	n	n
SMILES	HP1b binding inh	G9a block	L3MBTL1 block	BAZ2B inh	JMJD2A Tudor
Cc1ccc(C)c(NC(=O)c2cnc3sc(N4CCOCC4)nn3c2=O)c1	n	n	x	n	n
COc1ccc(N2CCN(C3=CC(=O)N(c4cccc(Cl)c4)C3=O)CC2)cc1	u	u	n	11µM	u
COc1cc(C(=O)N2CCNCC2)cc(OC)c1OC	n	x	n	n	n
O=C(NCCCNC(=O)c1ccccc1F)c1ccco1	n	n	x	n	n
CCOC(=O)N1CCC(=NNc2ccc(S(=O)(=O)N3CCOCC3)cc2[N+](=O)[O-])CC1	u	n	n	n	n
CN1CCN(S(=O)(=O)c2ccc(NC(=S)NC(=O)c3ccc(Cl)cc3)cc2)CC1	u	17.8µM	n	n	u
O=[N+]([O-])c1cc(S(=O)(=O)C(F)(F)F)ccc1Sc1nc2ccccc2[nH]1	n	u	x	u	u
O=C(CN1CCN(c2ccccn2)CC1)N1c2ccccc2Sc2ccc(C(F)(F)F)cc21	16µM	u	n	22µM	2µM
CCCCCC(=O)Nc1sc(C)c(C)c1C#N	u	3.2µM	n	n	n
O=C(NC(Cc1ccccc1)C(=O)O)/C(=C/c1ccco1)NC(=O)c1cccc([N+](=O)[O-])c1 (centres undefined)	n	45µM	x	n	n
NC(=O)CSc1nc2scc(-c3ccco3)c2c(=O)n1-c1ccccc1	u	u	x	u	45µM
CCOCCCN(Cc1cc2cc(C)cc(C)c2[nH]c1=O)C(=O)N(CC)CC	n	n	n	n	n
CCSC1=NS(=O)(=O)c2ccccc21	x	x	x	x	n
Cc1cc(Cl)cc(Br)c1OCCCCn1cncn1	u	u	n[11.4 µM]	50.1µM	3.55µM

Compound activity (PubChem BioAssay)
